Test results published in PubChem BioAssay AID623870 (Broad Institute, 2012).
Hit rate of the full screen: of about 390,000 compounds, about 2,600 (0.67%) were called active. The entries come from a sample that favours actives as a whole. A number with no mark means an inactive call.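 Rule for the calls: active = mean inhibition of replicates at least 50% and at least half of replicates each reaching 50%; inconclusive = half or more replicates reach 50% but mean below 50%; inactive = the rest.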

The molecules below were run against Transforming acidic coiled-coil-containing protein 3 (Homo sapiens) (UniProt Q9Y6A5) (assay: disruptors of ARNT/TACC3 protein interaction, primary screen, biochemical, AlphaScreen, single concentration (AID 623870;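 note: 0% = complete ARNT plus TACC3 wells and 100% = ARNT alone without TACC3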)). Conditions: AlphaScreen His-ARNT PAS-B/GST-TACC3 binding, luminescence; at 9.99 µM; stronger effect = higher value; TACC3 fragment carries E629A point mutation.
`Nc1nnnn1/N=C/c1cccs1` gave an inhibition of 3.88%. `C/C(=N/NC(=O)CSc1ccccn1)c1ccc([N+](=O)[O-])cc1` showed an inhibition of -1.61%. `CCC(=O)N1C[C@H]2[C@@H](c3ccccc31)[C@H](CO)N2Cc1ccccc1F` was tested, and the inhibition was -4.33%. `COc1cc(SC#N)ccc1N=Cc1c(C)[nH]n(-c2ccc(C)cc2)c1=O` showed an inhibition of 2.45%. In the case of `CO[C@@H]1CN(C)C(=O)c2cc(NC(=O)C3CCOCC3)ccc2OC[C@H](C)N(Cc2cccnc2)C[C@@H]1C`, the inhibition is reported as -4.7%. `C/C(Cc1ccccc1)=N\NC(=O)CNC(=O)c1ccccc1Cl` was tested, and the inhibition was 4.6%. `COc1ccccc1NC(=O)N[C@H]1CC[C@@H](CC(=O)N[C@@H](C)c2ccccc2)O[C@H]1CO` showed an inhibition of -7.69%. `COc1cccc(/C=N\NC(=O)C2=NNC(=O)C2C)c1O` (configuration not stated) was tested, and the inhibition was 71.4% (active). In the case of `CCOc1cccc(/C=N/NC(=S)NCCN2CCOCC2)c1O`, the inhibition is reported as 64.9% (active). In the case of `Cc1noc(C)c1NC(=O)Nc1ccc2c(c1)C(=O)N([C@H](C)CO)C[C@H](C)[C@H](CN(C)Cc1ccc(C(=O)O)cc1)OCCCC[C@H](C)O2`, the inhibition is reported as -1.31%. Molecule `O=C(CCNc1n[nH]c(=O)[nH]c1=O)N/N=C\c1ccc(Br)cc1` has an inhibition of 1.48%. `COCC(=O)Nc1ccc2c(c1)OC[C@@H](C)N(C(=O)c1cnccn1)C[C@H](C)[C@H](OC)CN(C)C2=O` gave an inhibition of -8.24%. Work on `CN1C(=O)c2cc(NC(=O)Nc3ccccc3Cl)ccc2OC[C@H]2O[C@H](CC(=O)NCCCN3CCOCC3)CC[C@H]21` yielded an inhibition of -6.44%. `CC=Cc1ccc2n(c1=O)C[C@H]1[C@H](CO)[C@@H](C(=O)NC3CCCC3)N(Cc3ccncc3)[C@@H]21` (mixture of isomers) gave an inhibition of 7.61%. With `O=C(N[C@H]1CC[C@H](CCNS(=O)(=O)c2ccc(F)cc2)O[C@H]1CO)c1cccc(F)c1` the inhibition was 3.52%. For `COc1ccc(NC(=O)N(C)C[C@@H]2Oc3c(NC(=O)C4CCOCC4)cccc3C(=O)N([C@H](C)CO)C[C@@H]2C)cc1`, the inhibition was 26.5%. `CCCC(=O)Nc1ccc2c(c1)OC[C@H](C)N(C(=O)C1CCCC1)C[C@@H](C)[C@H](OC)CN(C)C2=O` gave an inhibition of -5.43%. In the case of `O=C([C@H]1[C@H](CO)[C@H]2Cn3c(ccc(-c4ccccc4)c3=O)[C@@H]1N2Cc1cccnc1)N1CCOCC1`, the inhibition is reported as 42.2%. Work on `C[C@@H]1CCCCO[C@H](CN(C)C(=O)Nc2cccc3ccccc23)[C@H](C)CN([C@@H](C)CO)C(=O)c2cc(NC(=O)CCCN(C)C)ccc2O1` yielded an inhibition of 14.2%. `Clc1ccc(-c2cc(COc3ccccc3)no2)cc1Cl` was tested, and the inhibition was 1.19%. With `O=C(O)c1ccc2c3c(cccc13)C(=O)N(OS(=O)(=O)c1ccccc1)C2=O` the inhibition was 67.5% (active). Work on `COc1ccc(S(=O)(=O)N2CCOCC2)c(C)c1C` yielded an inhibition of -0.167%. `COc1cccc(NC(=O)C[C@H]2CC[C@@H]3[C@H](COc4ccc(NC(C)=O)cc4C(=O)N3C)O2)c1` was tested, and the inhibition was 13%. `C/C=C/c1ccc([C@H]2[C@@H](CO)N(S(C)(=O)=O)[C@@H]2CN(C)C(=O)CC)cc1` gave an inhibition of 7.87%. For `CN(C)Cc1cn(CC[C@H]2CC[C@@H](NS(=O)(=O)c3ccccc3)[C@H](CO)O2)nn1`, the inhibition was -3.27%. With `COc1ccc(C)cc1NC(=O)CSc1nnc2ccc(-c3ccccn3)nn12` the inhibition was 12.1%. Work on `CN1[C@@H]2c3ccc(-c4cccc(F)c4)c(=O)n3C[C@@H]2[C@@H](CO)[C@@H]1C(=O)NC1CCC1` yielded an inhibition of -9.74%. In the case of `C[C@H](CO)N1C[C@H](C)[C@H](CN(C)C(=O)c2cnccn2)Oc2cc(C3=CCCC3)ccc2S1(=O)=O`, the inhibition is reported as 1.21%. Work on `C[C@H]1CN([C@@H](C)CO)C(=O)c2cc(N(C)C)ccc2O[C@@H]1CN(C)C(=O)Nc1ccc2c(c1)OCO2` yielded an inhibition of 12.1%. Work on `CCOC(=O)c1ccc(NC(=O)C2CC(=O)Nc3nc4ccccc4n32)cc1` (configuration not stated) yielded an inhibition of 1.15%. `Cc1c(CC(=O)NCCCCCC(=O)O)c(=O)oc2cc3occ(-c4ccccc4)c3cc12` was tested, and the inhibition was 54.3% (active). For `O=S(=O)(c1ccccc1)N1C[C@@H]2[C@H](c3ccccc31)[C@H](CO)N2Cc1ccccn1`, the inhibition was 32.5% (active). `O=C(C[C@@H]1CC[C@@H]2[C@H](COC[C@@H](O)CN2Cc2ccc(Cl)cc2)O1)NCc1ccccc1Cl` was tested, and the inhibition was 1.65%. In the case of `O=C(C[C@H]1CC[C@H](NC(=O)C2CCC2)[C@@H](CO)O1)NCCCN1CCOCC1`, the inhibition is reported as 0.473%. In the case of `COC1=C(N2CCOCC2)C(=O)c2ccccc2C1=O`, the inhibition is reported as 60.4% (active). In the case of `C[C@@H]1CN([C@H](C)CO)S(=O)(=O)c2ccc(C#CCN(C)C)cc2O[C@@H]1CN(C)C(=O)CN(C)C`, the inhibition is reported as -1.64%. Molecule `CN(C)C(=O)c1cccc(-c2ccc3c(c2)[C@H]2[C@H](CCN2S(=O)(=O)c2cn(C)cn2)[C@@H](CO)N3)c1` has an inhibition of 0.583%. With `CC(=O)Nc1cccc(C(=O)OCC(=O)Nc2nnc(-c3ccccc3)o2)c1` the inhibition was 55.1% (active). `CC(C)OC(=O)N(C)C[C@@H]1OCc2ccccc2-c2c(n(C)c3ccccc23)C(=O)N([C@H](C)CO)C[C@H]1C` showed an inhibition of 5.73%. Work on `C[C@@H]1CN([C@@H](C)CO)C(=O)c2cccc(NC(=O)c3nc4ccccc4s3)c2O[C@@H]1CN(C)Cc1ccc(Cl)c(Cl)c1` yielded an inhibition of -2.22%. For `Cc1cccc(-n2cnc(C(=O)NNC(=S)Nc3ccccc3)c2)n1`, the inhibition was 70.3% (active). `Cn1c(=NC(=O)c2ccco2)sc2cccc(F)c21` showed an inhibition of -2.41%. In the case of `C[C@@H]1CCCCO[C@H](CN(C)C(=O)CCC(F)(F)F)[C@H](C)CN([C@H](C)CO)C(=O)c2cc(NC(=O)NC3CCCCC3)ccc2O1`, the inhibition is reported as -7.47%. With `COCCNC(=O)C[C@H]1CC[C@@H]2[C@@H](COc3ccc(NC(=O)C4CCOCC4)cc3C(=O)N2C)O1` the inhibition was -6.26%. `Cn1c(=NC(=O)c2ccc3c(c2)OCCO3)sc2cc(S(C)(=O)=O)ccc21` showed an inhibition of -1.86%. For `CN1c2ccc(C=O)c3c(C=O)ccc(c23)N(C)C1(C)C`, the inhibition was 13.9% (active). Molecule `C[C@@H]1CCCCO[C@H](CN(C)C(=O)CCC(F)(F)F)[C@@H](C)CN([C@@H](C)CO)C(=O)c2cc(NC(=O)c3ccncc3)ccc2O1` has an inhibition of 11%.
